The values that follow come from PubChem BioAssay (NCI).

Some test systems named below: NCI-H226 lung; NCI-H322M lung; NCI-H460 lung; HOP-92 NSCLC; NCI-H522 lung; A549/ATCC NSCLC; 786-0 renal; COLO 205 colon; DU-145 prostate; MALME-3M melanoma; MDA-MB-231 breast; RXF 393 renal; SF-268 CNS; SF-295 CNS; SF-539 CNS; UACC-257 melanoma; M14 melanoma; HOP-62 NSCLC; K-562 leukemia.
Holding throughout (experiment): NCI-60 one-dose screen, 48 h (100 = growth as untreated, 0 = no growth, -100 = all killed)
Common to all, as to conditions: 10 µM unless noted

Values joined by “and” are separate entries in the source; they are usually repeats but may differ in a detail not shown here. Equal entries are not always repeated. About 83,000 compounds went through this panel and 20% of them were active in at least one assay; those are over-represented in the sample as a whole.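 96-well plates, one dose, 48 hours. Percent growth reported; active if below 10.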 A structure can be active in one record and inactive in another. Active and inactive are the calls of the source.

Consider `O=C=NC(c1ccccc1)(c1ccccc1)c1ccccc1`, for which the growth in the assay on NCI-H226 lung was 111% (inactive); with NCI-H322M lung, 104% (inactive); in the assay with NCI-H460 lung it was 111% (inactive); in the assay with HOP-92 NSCLC it was 110% (inactive); in the assay with NCI-H522 lung it was 90.2% (inactive); in the assay on A549/ATCC NSCLC, 107% (inactive). Also, the growth in the assay on 786-0 renal is 95% (inactive); with COLO 205 colon it was 101% (inactive); with DU-145 prostate, 106% (inactive); with MALME-3M melanoma it was 95.2% (inactive); in the assay with MDA-MB-231 breast, 97.5% (inactive); in the assay on RXF 393 renal it was 129% (inactive). The growth in the assay with SF-268 CNS was 104% (inactive); with SF-295 CNS, 98% (inactive); with SF-539 CNS, 110% (inactive); in the assay with UACC-257 melanoma it was 107% (inactive); with M14 melanoma, 101% (inactive).

Take `c1ccc(N(c2ccccc2)c2ccccc2)cc1`: the growth in the assay with NCI-H226 lung was 104% (inactive); in the assay on NCI-H322M lung it was 97.6% (inactive); in the assay with NCI-H460 lung, 111% (inactive); in the assay with HOP-92 NSCLC, 112% (inactive); with NCI-H522 lung, 95.9% (inactive); with A549/ATCC NSCLC, 99% (inactive). The growth in the assay on 786-0 renal was 97.9% (inactive); in the assay with COLO 205 colon it was 113% (inactive); in the assay on DU-145 prostate, 113% (inactive); with MALME-3M melanoma it was 93.8% (inactive); with MDA-MB-231 breast, 120% (inactive); in the assay with RXF 393 renal it was 122% (inactive). The growth in the assay on SF-268 CNS was 106% (inactive); in the assay on SF-295 CNS, 92% (inactive); in the assay on SF-539 CNS it was 104% (inactive); with UACC-257 melanoma, 104% (inactive); in the assay on M14 melanoma, 100% (inactive).

As to `Cc1ccc(S(=O)(=O)NCN2C(=O)c3ccccc3C2=O)cc1`, the growth with NCI-H226 lung is 115% (inactive); in the assay on NCI-H322M lung, 105% (inactive); in the assay on HOP-62 NSCLC it was 112% (inactive); with NCI-H460 lung, 113% (inactive); with HOP-92 NSCLC, 109% (inactive); in the assay with NCI-H522 lung it was 103% (inactive). Further, the growth with A549/ATCC NSCLC is 99% (inactive); with 786-0 renal it was 103% (inactive); in the assay with DU-145 prostate it was 125% (inactive); in the assay with K-562 leukemia it was 106% (inactive); with MALME-3M melanoma it was 133% (inactive); in the assay with MDA-MB-231 breast, 117% (inactive). Besides, the growth is 121% (inactive) in the assay on RXF 393 renal; 106% (inactive) in the assay with SF-268 CNS; 100% (inactive) in the assay with SF-295 CNS; 112% (inactive) in the assay with SF-539 CNS; 104% (inactive) in the assay with UACC-257 melanoma; 109% (inactive) with M14 melanoma.

`CC(C)N=c1cc2n(-c3ccc(Cl)cc3)c3ccccc3nc-2cc1Nc1ccc(Cl)cc1`: the growth is 35.8% (inactive) and 20.1% (inactive) and -21.7% (active) in the assay with NCI-H226 lung; 26.9% (inactive) and -13.2% (active) and -0.542% (active) in the assay on NCI-H322M lung; 55.8% (inactive) and 73.1% (inactive) and 42.9% (inactive) in the assay with HOP-62 NSCLC; 13.1% (inactive) and 13.2% (inactive) and -4.66% (active) in the assay on NCI-H460 lung; -2.5% (active) and -0.497% (active) in the assay on HOP-92 NSCLC; 9.58% (active) and -31.8% (active) in the assay on NCI-H522 lung. Also, the growth in the assay with 786-0 renal is 24.7% (inactive) and 9.68% (active) and -18.8% (active); in the assay with COLO 205 colon, -7.57% (active) and -28.7% (active); in the assay on DU-145 prostate, 51.4% (inactive) and 15.5% (inactive); in the assay with K-562 leukemia, 14.5% (inactive) and -17.3% (active); in the assay with MALME-3M melanoma, 5.85% (active) and -83.1% (active) and -46% (active); in the assay on MDA-MB-231 breast, -0.451% (active) and 26% (inactive) and 10.6% (inactive). Also, the growth with RXF 393 renal is 8.99% (active) and -11.2% (active) and 12.3% (inactive); with SF-268 CNS, 45.5% (inactive) and 35.7% (inactive) and 31.2% (inactive); in the assay on SF-295 CNS, 9.83% (active) and 19.6% (inactive) and -10.5% (active); with SF-539 CNS it was 72.8% (inactive) and 73.3% (inactive) and 59.1% (inactive); with UACC-257 melanoma, 28.3% (inactive) and 29.6% (inactive) and 7.9% (active); in the assay on M14 melanoma, -8.29% (active) and -34.4% (active) and -56.7% (active).

`Cc1ccc(-c2noc(C)n2)cc1`: the growth with NCI-H226 lung was 93.8% (inactive); in the assay on HOP-62 NSCLC it was 100% (inactive); in the assay on NCI-H460 lung, 106% (inactive); with HOP-92 NSCLC, 92.1% (inactive); in the assay on NCI-H522 lung it was 99.3% (inactive); with A549/ATCC NSCLC, 93.6% (inactive). Moreover, the growth was 102% (inactive) in the assay with 786-0 renal; 113% (inactive) in the assay on COLO 205 colon; 115% (inactive) in the assay with DU-145 prostate; 96.1% (inactive) in the assay on K-562 leukemia; 108% (inactive) in the assay on MALME-3M melanoma; 111% (inactive) in the assay with MDA-MB-231 breast. Also, the growth is 94.2% (inactive) with RXF 393 renal; 111% (inactive) with SF-268 CNS; 95.2% (inactive) with SF-295 CNS; 98.7% (inactive) in the assay on SF-539 CNS; 92.9% (inactive) in the assay on UACC-257 melanoma; 110% (inactive) in the assay on M14 melanoma.

As for `C1CCCCNCCC1`, the growth was 99.2% (inactive) with NCI-H226 lung; 111% (inactive) with NCI-H322M lung; 116% (inactive) in the assay with HOP-62 NSCLC; 118% (inactive) with NCI-H460 lung; 88.3% (inactive) in the assay with HOP-92 NSCLC; 115% (inactive) in the assay on NCI-H522 lung. Further, the growth is 109% (inactive) in the assay with 786-0 renal; 121% (inactive) with COLO 205 colon; 118% (inactive) in the assay on DU-145 prostate; 104% (inactive) with K-562 leukemia; 106% (inactive) in the assay with MALME-3M melanoma; 101% (inactive) in the assay with MDA-MB-231 breast. The growth with RXF 393 renal is 103% (inactive); in the assay on SF-268 CNS it was 109% (inactive); with SF-295 CNS, 104% (inactive); in the assay with SF-539 CNS, 113% (inactive); in the assay on UACC-257 melanoma it was 100% (inactive); in the assay on M14 melanoma it was 105% (inactive).

On to `OC1CCC(Oc2cccc3cnc(Nc4ccc5nc[nH]c5c4)nc23)CC1` (centres undefined), for which the growth was 9.66% (active) and 31.6% (inactive) in the assay on NCI-H226 lung; 12.2% (inactive) and 50.6% (inactive) in the assay on NCI-H322M lung; 4.89% (active) and 25.8% (inactive) in the assay with NCI-H460 lung; 14.2% (inactive) and 40.3% (inactive) in the assay with HOP-92 NSCLC; -21.9% (active) and 54% (inactive) with NCI-H522 lung; -9.62% (active) and 28.9% (inactive) in the assay on A549/ATCC NSCLC. For the same compound, the growth was 15.5% (inactive) and 38.8% (inactive) in the assay on 786-0 renal; -30.1% (active) and 34.8% (inactive) in the assay on COLO 205 colon; 13.2% (inactive) and 48% (inactive) in the assay with DU-145 prostate; 9.4% (active) and 54% (inactive) in the assay on K-562 leukemia; -8.81% (active) and 86.7% (inactive) with MALME-3M melanoma; 2.87% (active) and 44.5% (inactive) in the assay on MDA-MB-231 breast. Moreover, the growth in the assay with RXF 393 renal is -16.8% (active) and 23% (inactive); in the assay on SF-268 CNS, 1.49% (active) and 45.4% (inactive); in the assay on SF-295 CNS it was 13.1% (inactive) and 62.2% (inactive); in the assay with SF-539 CNS, -34.1% (active) and 32% (inactive); with UACC-257 melanoma, -24.7% (active) and 44.8% (inactive); in the assay with M14 melanoma, -9.41% (active) and 49.1% (inactive).
